# In the supplement of paper PMC10105736:
# Values without a mark were called inactive.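 How the source made its calls: active = MAPPIT score above the 99th percentile of random reference set scores in the same batch; inactive = at or below it.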
# How the values were obtained:
# Assay in all cases: MAPPIT interaction score (arbitrary units); higher = stronger binary interaction signal, active = hit call of the paper
# CG8128 = conditions: MAPPIT configuration: N-N; pair source set: Finley_Y2H
# CG8292 = conditions: MAPPIT configuration: N-N; pair source set: Curagen_low_conf
# CG8320 = conditions: MAPPIT configuration: N-C; pair source set: screen_4
# CG9040 = conditions: MAPPIT configuration: N-N; pair source set: Finley_Y2H
# CG8043 = conditions: MAPPIT configuration: N-N; pair source set: DPIM
# 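Further: HEK293T cells with Epo stimulation, STAT-responsive firefly luciferase reporter, fold induction versus unstimulated cells divided by the larger fold induction of two negative controls lacking either bait or prey.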
binder,measurement,setting,value
crn (protein) MERPQKMPKVAKVKNKAPAEVQITAEQLLREAKERDLEILPPPPKQKISDPAELADYQQRKRKTFEDNLRKNRMVVSHWIKYAQWEEQQQEIQRARSIWERALDNEHRNVTLWLKYAEMEMKNKQVNHARNLWDRAVTIMPRVNQFWYKYTYMEEMLENVAGARQVFERWMEWQPEEQAWQTYVNFELRYKEIDRAREIYERFVYVHPDVKNWIKFARFEESHGFIHGSRRVFERAVEFFGDDYIEERLFIAFARFEEGQKEHDRARIIYKYALDHLPKDRTQELFKAYTKHEKKYGDRAGIEDVIVSKRKYQYEQEVAANPTNYDAWFDYLRLIEAEGDRDQIRETYERAISNVPPANEKNFWRRYIYLWINYALYEELEAEDAERTRQIYKTCLELIPHKQFTFSKLWLLYAQFEIRCKELQRARKALGLAIGMCPRDKLFRGYIDLEIQLREFERCRMLYEKFLEFGPENCVTWMKFAELENLLGDTDRARAIFELAVQQPRLDMPELLWKAYIDFEVALGETELARQLYERLLERTQHVKVWMSFAKFEMGLSHGDSGPDAELNVQLARRIYERANEMLRQLGDKESRVLLLEAWRDFERDASDSQEMQKVMDKMPRRIKKRQKIVSDNGVEEGWEEVFDYIFPEDEMARPNLKLLAAAKMWKTQKDNTVDDPPATAIASEPEPAADAAPADTTDSGD,MAPPIT interaction score,CG8128,2.14
Vha14-1 (protein) MALHSAIKGKLISVIGDEDTCVGFLLGGVGEINKNRHPNFMVVDKNTAVSELEDCFKRFLKRDDIDIILINQNCAELIRHVIDAHTSPVPAVLEIPSKDHPYDASKDSILRRARGMFNPEDLVR,MAPPIT interaction score,CG8292,-0.0476
tap (protein) MAACYNAYSAGSQSFEFDEDDDDASFDSGYEKSFETEAQLSSRRRLDFGTPPTPAIPQPYSGGTWDAVPLSSPPAGFVGLLDTSSNHSTRSGRTLVEHLNSRATNGVFDPPLTSTPVKSPEDPNAPRPKRKYAVGKNRVTRSRSPTQVVKIKRFRRMKANDRERNRMHNLNDALEKLRVTLPSLPEETKLTKIEILRFAHNYIFALEQVLESGGSINLDLEKLQNFTLSGERITKELFDALFVNPQPYPLFGRMFPYGQGMAPLAQHQTAPASHAEQPPAMGGFQHGMDYPQQPPGFDFTGSMRFYHQQQQQPHQPHHLQPNPQQESSPQQFSQEKYDLFRGSFDAAANLHSTNLDSGIHQQSSFYSQTPPWKDYPEDQAHVHPVPHQHSYKNFAPQV,MAPPIT interaction score,CG8320,-0.175
Bre1 (protein) MSKRSADDATGSSCLVAAAAAGQPPIKKVHFEPHLIGPVSTLEEMDIKVLEFQNKKLAQRIEQRMRTEAELRHRIEQLEKRQTQDDAVLNVVNRYWNQLNEDIRVLLQRFDAETADELENRNENEVTTSFLAQLSTWDKEELDEKLANRVQVSKRAVAKIVQVIDRLMQRNEKITHVLKGDSLASAGSGSGAGAGGEEEQQQASGDAETTTSSAGVHALEETLKQTHIEIMSENHKLQNLNTSLHEKFHTMSLKMKEYQDAHTAKETENAELKNQIDELQYDLEKIHCRNDKLENHLAEAIEKLKAYHQIYGDPNKSTNSAKTPTTTGSGGATTSVNSQLLEELQKELEEYRELANNRLQELDKLHATHRETLKEVEKLKMDIRQLPESVIVETTEYKCLQSQFSVLYNESMQIKTMLDETRNQLQTSKNQHLRQIEVMESEELIAQKKVRSEMIQMEDVLALIRKEYETLRIEFEQNMAANEQTAPINREMRHLITSLQNHNGQLKGEVQRYKRKYKDTSTDNLKLRQELADALATLEGNKLQAATGAAGEEIKQENSTGVKEENSNNVSASGQTNQTNSGNDTNVAIKEENHISAEDEADDEASGKDVKDGIKQEKLSSGDAAAAEKKDSPGPGNSTSSATNSVPVKNEKDSKDGVKGKDVKAVESETVRDLKAQLKKALNDQKEMKLLLDMYKGVSKDQRDKVQLMATEKKLRSEIEELRQQLKKLQESKREERKKLADEEALRKIKQLEEQKYELQKQMANHKPTDNSWGSGAPGTANYTRPFVGSHEEEALLNEMEVTGQAFEDMQEQNSRLIQQLREKDDANFKLMSERIKANQLHKLLREEKTVLEDQMATATTQIEAMHIVLRKLEEKERSLQATVASIEKELMLRQQAMEMHKRKAIESAQSAADLKLHLEKYHAQMKEAQQVVAEKTSSLEAEAYKTKRLQEELAQFKRKAERMKKMEMSGTTIDEVMIEEIREYKETLTCPSCKVKRKDAVLSKCFHVFCYDCLRTRYETRQRKCPKCNCAFGANDYHRLYLQ,MAPPIT interaction score,CG9040,-0.0702
RasGAP1 (protein) MLLKKKRYMFDERDDNNINSPVAVEPSSNNNKMADTREVRIEEQLKVKIGEAKNLSSRNAANTSCSTQGTRDVYCTIALDQEEICRTPTIERTLTPFFGEEHQFKIPRRFRYLTIYLWDRDMKQDKPIGKIAIKREELHMYNHKDHWFSLRPVDQDSEVQGMVNVEVAFTEAQQTQSLSEGIDLGQHTLRHHQNLPHHSHQQRAHLNDYKENSELSNIQRASAAAASSSSAAMTLKTRAAGLFGHVHHPPSQTQHFPIINTTSTSSDQLSNWKSHGRFVGVTIKVPACVDLAKKQGTCDPFVVCTAHYSNKHQVTRRTKQRKKTVDPEFDEAMYFDLHIDADAGSTNTTGSNKSAGSLESSANKGYSIYPVGGADLVEIVVSVWHDAHGAMSDKVFLGEVRLPMLNKQEQQAVNPSAWYYLQPRSMTHSSRSLNATPRSCATPPGTRLSVDSTIGSLRLNLNYTADHVFPLATYDDLMNLLLESVDQRPITVSAVSILGELVSGKTEVAQPLVRLFTHTERIAPIIKALADHEISHLTDPTTIFRGNTLVSKMMDEAMRLSGLHYLHQTLRPVLSQIVAEKKPCEIDPSKIKDRSAVDTNLHNLQDYVERVFEAITKSADRCPKVLCQIFHDLRECAGEHFPSNREVRYSVVSGFIFLRFFAPAILGPKLFDLTTERLDAQTSRTLTLISKTIQSLGNLVSSRSSQQTCKEEFTVELYKKFCTEQHVDAVKHFLEVISTPSHASSSVHPAAAAATPLEPVLLKEGLMTKYPTSRKRFGRQFKQRHFRLTTHSLSYAKSKGKQPICDIPLQEIASVEQLKDKSFKMQNCFKIVHNDRSLIVQTTNCVEEREWFDLLHKICLMNSIRMQYFHPSAFVSGFYSCCGRSDENSPGCKKVLDKTMDYFQMDLVTALDPALDLQRIHTLIMSNMSVLESLLDPLTYHQSLSQTQHQQHNPLVPLATDLQKHSPQAFAEFKRTIEKLREKAYAIDRDHRDYKQGITRQLKYGSRQAPIGDDNYWHMMRAAGQLNQQHHQQQQHQQQQQQQQQQQLQQFQPQPVLPQMQNVRAYPYQPATSNMNAYCLHNMQYQQQRLPFHQQQQQHHQQLQQQQSQFQPLRSHQLQRHNNNLNNNNCGNGSSSSPSSTTSSVVAAPPSTTSSSQPAPPIY,MAPPIT interaction score,CG8043,0.645
